# UBC9 SUMO inh: inhibitors of human SUMOylation (UBC9). HTRF SUMOylation assay, SAE1/SAE2 + UBC9, in vitro. P63279. inhibition, % at 35 µM. AID 2006. actives 0.36% (n = 290,000); in the data active means inhibition above about 50%, passing the limit was not always enough; inconclusive means no clear call, values can overlap the other calls
# PfM18AAP inh: blocks P. falciparum M18 aspartyl aminopeptidase; recombinant PfM18AAP, H-Glu-NHMec fluorogenic cleavage; inhibition, % at 7.35 µM; actives 1.2% (n = 290,000);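 active means inhibition above the campaign mean inhibition over all tested compounds plus 3 SD, cut at about 28% in these data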
# HDAC3 inh: blocks human histone deacetylase 3; inhibition, % at 8.3 µM; recombinant HDAC3, fluorogenic peptide/trypsin coupled, fluorescence; AID 2718; actives 0.15% (n = 320,000); O15379; in the data active means inhibition above about 26%, passing the limit was not always enough; inconclusive means no clear call, values can overlap the other calls
# p97 ATPase inh: human p97 ATPase inhibition; P55072; recombinant p97 ATPase, Kinase-Glo ATP luminescence, 3 h; inhibition, % at 8 µM; actives 0.42% (n = 220,000); in the data active means inhibition above about 15%
# Target sequence (P55072 whole entry, looked up): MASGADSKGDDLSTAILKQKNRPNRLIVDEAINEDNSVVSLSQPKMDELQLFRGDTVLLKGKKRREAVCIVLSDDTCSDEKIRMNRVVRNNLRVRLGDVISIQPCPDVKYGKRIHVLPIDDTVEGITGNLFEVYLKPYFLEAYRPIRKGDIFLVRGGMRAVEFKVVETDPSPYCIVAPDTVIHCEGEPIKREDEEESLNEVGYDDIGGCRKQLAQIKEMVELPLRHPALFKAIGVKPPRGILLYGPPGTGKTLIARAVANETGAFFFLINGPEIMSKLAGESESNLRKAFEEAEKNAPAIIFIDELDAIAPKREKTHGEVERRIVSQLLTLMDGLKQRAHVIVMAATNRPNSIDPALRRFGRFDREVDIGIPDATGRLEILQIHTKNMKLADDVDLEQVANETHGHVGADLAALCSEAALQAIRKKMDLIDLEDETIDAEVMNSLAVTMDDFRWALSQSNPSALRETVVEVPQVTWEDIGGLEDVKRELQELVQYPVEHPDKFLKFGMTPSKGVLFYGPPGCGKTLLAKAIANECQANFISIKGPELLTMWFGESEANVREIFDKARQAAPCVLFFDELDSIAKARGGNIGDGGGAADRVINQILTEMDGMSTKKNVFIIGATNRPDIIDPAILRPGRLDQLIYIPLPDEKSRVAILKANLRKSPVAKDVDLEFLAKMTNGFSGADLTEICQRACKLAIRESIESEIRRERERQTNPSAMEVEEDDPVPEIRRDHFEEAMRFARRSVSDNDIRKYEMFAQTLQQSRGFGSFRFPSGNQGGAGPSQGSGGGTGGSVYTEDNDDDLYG
# PHOSPHO1 block: inhibitors of human PHOSPHO1 phosphatase; Q8TCT1; recombinant PHOSPHO1, absorbance phosphatase assay; inhibition, % at 13.3 µM; actives 1.1% (n = 290,000); AID 1565; in the data active means inhibition above about 60%
# G6PDH counter: inhibits Leuconostoc G6PDH, flagging false hits in G6PDH-based assays | Purified L. mesenteroides G6PDH, diaphorase/resazurin coupled fluorescence, 45 min | AID 1020 | inhibition, % at 5 µM | actives 0.12% (n = 200,000); in the data active means inhibition above about 50%
# Hits are given with their value; - = inactive; ? = inconclusive; . = no result given. Rows were chosen to be rich in hits. Some 2.5% of all compounds tested hit in one or more screens of this group.
SMILES,UBC9 SUMO inh,PfM18AAP inh,HDAC3 inh,p97 ATPase inh,PHOSPHO1 block,G6PDH counter
Cc1ccc(C2=NN=C(NC(=O)CSc3nncn3C)SC2)cc1,-,54,-,-,-,-
O=C(CN1C(=O)NC(CCc2ccccc2)C1=O)Nc1ccc(F)c(F)c1F (configuration not stated),.,.,-,.,.,.
Cc1onc(-c2ccccc2Cl)c1C(=O)NC(=S)NCC(=O)c1ccccc1,-,-,-,-,63,-
CCS(=O)(=O)N1Cc2ccccc2CC1C(=O)N(C)Cc1ccc(OC)c(F)c1 (configuration not stated),-,-,-,.,-,.
COc1cc(/C=C2\SC(=Nc3ccccc3OC)NC2=O)ccc1O,-,-,-,.,-,.
O=C(NCc1csc(-c2ccccc2)n1)c1cc(F)cc2c1OCOC2,-,-,-,-,-,.
Cc1cc(C(=O)Nc2ncn(Cc3ccc(F)cc3)n2)ccc1[N+](=O)[O-],-,31,-,-,-,.
Cc1nn(C(C)C(=O)NNC(=S)Nc2ccc(Cl)cc2)c(C)c1[N+](=O)[O-] (configuration not stated),-,-,-,-,94,-
Cc1oc2c(c(=O)c1C)C(=O)CC(c1ccccc1)C2 (configuration not stated),-,-,-,-,-,-
C=CCN1C(=O)C2(NNc3ccccc3O2)c2ccccc21 (configuration not stated),-,31,-,-,87,-
CCCCCN(C(=O)CCC(=O)OCc1cccc(Br)c1)c1c(N)n(CCCC)c(=O)[nH]c1=O,.,.,-,.,.,.
CCCCn1c(SCC(=O)N2CCN(c3ccccc3)CC2)nc2ccsc2c1=O,-,-,-,-,78,-
COc1cc(N)c(Cl)cc1C(=O)OCC(=O)NCC1CCCCC1,.,.,-,.,.,.
Cc1ccc2[nH]c(=O)c3cc(C(=O)N(C)C4CCCCC4)sc3c2c1,-,-,-,.,-,.
CCN(CC)c1ccc(-c2nc3cnccn3c2NC2CCCC2)cc1,-,-,-,-,62,-
COc1ccc(-n2cc(CN3CCCC3)c(-c3cccc(F)c3)n2)cc1,-,-,-,-,61,-
Cc1ccc(N/N=C/c2c(O)cc(C)oc2=O)cc1,-,-,-,-,88,-
Cc1cc(C(=O)NN)c(C)o1,-,-,-,-,61.2,-
CCOc1ccc(C(C(=O)NC(C)(C)C)N(CCOC)C(=O)CCC(=O)Nc2ccccn2)cc1 (configuration not stated),-,-,-,.,-,.
COc1ccc(-n2c(-c3ccc(Br)cc3)c[n+]3c2CCC3)cc1,-,-,-,-,-,-
O=S(=O)(NCCC1=CCCCC1)c1ccc(OC(F)(F)F)cc1,.,.,-,.,.,.
COC(=O)c1ccccc1NC(=O)CSc1nc2ncccc2[nH]1,-,-,-,-,64,-
OC(CN1CCc2ccccc2C1)c1ccccc1 (configuration not stated),-,-,-,-,-,-
COCCNC(=O)Cn1nc(-c2ccc(C)cc2)ccc1=O,-,-,?,.,-,.
O=C1NC(=O)c2cc3ccccc3cc21,.,.,-,.,.,.
SMILES,UBC9 SUMO inh,PfM18AAP inh,HDAC3 inh,p97 ATPase inh,PHOSPHO1 block,G6PDH counter
CC(C)[C@H](NC(=O)[C@@H]1Cc2c([nH]c3ccccc23)C2c3ccccc3C(=O)N21)C(=O)N1CCC[C@@H]1C(=O)O (some centres not stated),-,-,-,.,-,.
COc1cccc(-n2c(SCC(=O)Nc3nc4ccccc4s3)nc3ccccc3c2=O)c1,-,-,.,-,62,.
Cc1ccc(C(=O)Nc2cccc(C(=O)NC3CCCCC3)c2)cc1,-,-,-,.,-,.
O=C(O)/C=C/c1cn(-c2ccccc2)nc1-c1cc2ccccc2o1,51,-,-,-,-,.
CCCc1nnc(NC(=O)CN2C(=O)c3ccccc3C2=O)s1,-,-,-,-,86,-
CC(C)n1c(SCC(=O)NC2CC2)nnc1-c1ccco1,-,-,-,.,66,.
Cc1ccc(NC(=O)c2ccccc2)cc1,-,-,-,-,-,-
COc1ccccc1NS(=O)(=O)c1cccc(C(=O)N/N=C(\C)c2ccc(-n3ccnc3)cc2)c1,-,30.5,-,-,-,-
O=c1cc(CO)oc(CN2CCN(c3cccc(C(F)(F)F)c3)CC2)c1O,-,29.1,-,-,-,-
CCOCCCNC(=O)c1cc(-c2cccnc2)nc2ccc(S(=O)(=O)N3CCC(C)CC3)cc12,-,-,-,.,75,.
CCn1c(SCC(=O)N2CCN(c3ccc(F)cc3)CC2)nc2ccccc2c1=O,-,-,-,-,-,-
CCn1ccc2cc(OC)ccc2c1=S,-,-,-,-,87,-

# High-throughput results as filed in PubChem BioAssay.
